We go through 20 compounds from PubChem BioAssay.

Unmarked numbers belong to inactive results. Calls of active or inactive are those of the source. Rule as the data show it, unless noted: active = inhibition above about 36%; inactive = the rest.

Test [1] deals with Nuclear receptor coactivator 3 (Homo sapiens) (UniProt Q9Y6Q9). The test is described as follows: NCOA3 GAL4-fusion reporter inhibition – cell-based, luminescence, quadruplicate, confirmation (AID 588792;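 active = mean inhibition over 43.08%, the solvent-only control mean plus 3 SD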;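 also: 0% = DMSO treated cells and 100% = gossypol at 36 µM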). To be noted: HEK293 GAL4-SRC3 luciferase reporter, at 3.6 µM, stronger effect = higher value. (A reporter such as luciferase makes a cellular process visible.)
Test [2] concerns transactivating tegument protein VP16 (Human herpesvirus 1), Gal4-VP16 luciferase reporter. The test is described as follows: repression of VP16-driven luciferase reporter – cell-based, luminescence, high throughput, counter-screen for SRC3 inhibitor project (AID 588794; in the data active = inhibition above about 30%). To be noted: mammalian cells, at 3.6 µM, stronger effect = higher value.
Test [3] has as its target Nuclear receptor coactivator 1 (Homo sapiens) (UniProt Q15788). Briefly: NCOA1 GAL4-fusion reporter inhibition – cell-based, luminescence, quadruplicate, confirmation (AID 588820;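 active = mean inhibition above 46.68%, the untreated control wells mean plus 3 SD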;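 also: 0% = DMSO wells and 100% = gossypol 36 µM treated wells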). To be noted: HEK293 GAL4-SRC1 luciferase reporter, at 3.6 µM, stronger effect = higher value.
A short description of test [4]: repression of VP16-driven luciferase reporter – cell-based, luminescence, high throughput, counter-screen for SRC1 inhibitor project (AID 588824; in the data active = inhibition above about 25%). To be noted: cell-based VP16 transactivation luciferase luminescence; at 3.6 µM; stronger effect = higher value.
For test [5], the system named is transactivating tegument protein VP16 (Human herpesvirus 1). The test is described as follows: compounds suppressing VP16-driven luciferase signal – cell-based, luminescence, single concentration, counter-screen for SRC2 inhibitor project (AID 652007). To be noted: cell-based VP16 transactivation luciferase reporter, at 8.9 µM, stronger effect = higher value. A general note: A counterscreen serves to expose hits that act by an unwanted route or on another target.

In test [6] the target is Nuclear receptor coactivator 2 (Homo sapiens) (UniProt Q15596). The test is described as follows: inhibition of GAL4-SRC2 driven luciferase expression – cell-based, luminescence, HEK293, triplicate, confirmation (AID 652008;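 active = mean inhibition above 46.5%, the solvent-only control mean plus 3 SD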;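 also: 0% = DMSO-treated cells and 100% = Gossypol at 36 µM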). To be noted: HEK293 GAL4-SRC2 luciferase reporter, at 8.9 µM, stronger effect = higher value.
Sequence of Nuclear receptor coactivator 2 (Homo sapiens) (Q15596 whole entry, looked up, the tested form may be a part): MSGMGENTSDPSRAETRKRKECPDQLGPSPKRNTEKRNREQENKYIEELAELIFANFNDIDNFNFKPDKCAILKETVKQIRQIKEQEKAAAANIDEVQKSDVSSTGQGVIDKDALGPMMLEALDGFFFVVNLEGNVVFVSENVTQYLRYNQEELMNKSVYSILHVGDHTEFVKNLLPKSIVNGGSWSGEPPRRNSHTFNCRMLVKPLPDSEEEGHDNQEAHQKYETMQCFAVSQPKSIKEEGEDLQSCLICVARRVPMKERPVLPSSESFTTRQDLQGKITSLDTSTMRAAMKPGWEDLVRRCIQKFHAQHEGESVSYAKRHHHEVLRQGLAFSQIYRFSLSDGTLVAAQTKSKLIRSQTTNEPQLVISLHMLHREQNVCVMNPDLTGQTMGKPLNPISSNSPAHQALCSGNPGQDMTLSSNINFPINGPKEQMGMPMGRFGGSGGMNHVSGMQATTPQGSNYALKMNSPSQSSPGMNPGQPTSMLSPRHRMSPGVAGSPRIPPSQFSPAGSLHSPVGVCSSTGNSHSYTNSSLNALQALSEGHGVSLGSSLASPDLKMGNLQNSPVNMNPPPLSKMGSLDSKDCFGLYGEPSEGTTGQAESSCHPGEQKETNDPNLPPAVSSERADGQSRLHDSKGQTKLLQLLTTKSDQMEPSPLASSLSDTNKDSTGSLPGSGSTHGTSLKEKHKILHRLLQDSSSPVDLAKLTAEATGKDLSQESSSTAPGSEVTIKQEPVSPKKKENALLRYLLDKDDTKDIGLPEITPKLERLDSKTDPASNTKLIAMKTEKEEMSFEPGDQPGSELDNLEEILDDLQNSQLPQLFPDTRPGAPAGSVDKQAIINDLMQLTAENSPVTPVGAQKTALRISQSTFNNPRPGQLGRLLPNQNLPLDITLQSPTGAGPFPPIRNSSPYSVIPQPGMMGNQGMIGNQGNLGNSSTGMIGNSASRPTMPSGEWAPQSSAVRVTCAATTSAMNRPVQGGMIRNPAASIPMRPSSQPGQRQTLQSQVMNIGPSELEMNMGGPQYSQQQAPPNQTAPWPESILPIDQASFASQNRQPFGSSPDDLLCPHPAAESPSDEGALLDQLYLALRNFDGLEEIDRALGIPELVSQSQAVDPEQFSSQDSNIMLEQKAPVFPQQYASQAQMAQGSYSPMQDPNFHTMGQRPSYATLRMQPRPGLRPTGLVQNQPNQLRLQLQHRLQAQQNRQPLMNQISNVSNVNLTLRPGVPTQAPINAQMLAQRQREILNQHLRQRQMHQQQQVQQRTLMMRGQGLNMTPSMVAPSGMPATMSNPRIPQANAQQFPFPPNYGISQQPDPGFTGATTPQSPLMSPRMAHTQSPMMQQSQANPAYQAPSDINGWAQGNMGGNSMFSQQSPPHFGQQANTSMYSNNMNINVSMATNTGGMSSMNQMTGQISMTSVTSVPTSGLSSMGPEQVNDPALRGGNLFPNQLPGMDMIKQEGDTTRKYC

Sequence of Nuclear receptor coactivator 3 (Homo sapiens) (Q9Y6Q9 whole entry, looked up, the tested form may be a part): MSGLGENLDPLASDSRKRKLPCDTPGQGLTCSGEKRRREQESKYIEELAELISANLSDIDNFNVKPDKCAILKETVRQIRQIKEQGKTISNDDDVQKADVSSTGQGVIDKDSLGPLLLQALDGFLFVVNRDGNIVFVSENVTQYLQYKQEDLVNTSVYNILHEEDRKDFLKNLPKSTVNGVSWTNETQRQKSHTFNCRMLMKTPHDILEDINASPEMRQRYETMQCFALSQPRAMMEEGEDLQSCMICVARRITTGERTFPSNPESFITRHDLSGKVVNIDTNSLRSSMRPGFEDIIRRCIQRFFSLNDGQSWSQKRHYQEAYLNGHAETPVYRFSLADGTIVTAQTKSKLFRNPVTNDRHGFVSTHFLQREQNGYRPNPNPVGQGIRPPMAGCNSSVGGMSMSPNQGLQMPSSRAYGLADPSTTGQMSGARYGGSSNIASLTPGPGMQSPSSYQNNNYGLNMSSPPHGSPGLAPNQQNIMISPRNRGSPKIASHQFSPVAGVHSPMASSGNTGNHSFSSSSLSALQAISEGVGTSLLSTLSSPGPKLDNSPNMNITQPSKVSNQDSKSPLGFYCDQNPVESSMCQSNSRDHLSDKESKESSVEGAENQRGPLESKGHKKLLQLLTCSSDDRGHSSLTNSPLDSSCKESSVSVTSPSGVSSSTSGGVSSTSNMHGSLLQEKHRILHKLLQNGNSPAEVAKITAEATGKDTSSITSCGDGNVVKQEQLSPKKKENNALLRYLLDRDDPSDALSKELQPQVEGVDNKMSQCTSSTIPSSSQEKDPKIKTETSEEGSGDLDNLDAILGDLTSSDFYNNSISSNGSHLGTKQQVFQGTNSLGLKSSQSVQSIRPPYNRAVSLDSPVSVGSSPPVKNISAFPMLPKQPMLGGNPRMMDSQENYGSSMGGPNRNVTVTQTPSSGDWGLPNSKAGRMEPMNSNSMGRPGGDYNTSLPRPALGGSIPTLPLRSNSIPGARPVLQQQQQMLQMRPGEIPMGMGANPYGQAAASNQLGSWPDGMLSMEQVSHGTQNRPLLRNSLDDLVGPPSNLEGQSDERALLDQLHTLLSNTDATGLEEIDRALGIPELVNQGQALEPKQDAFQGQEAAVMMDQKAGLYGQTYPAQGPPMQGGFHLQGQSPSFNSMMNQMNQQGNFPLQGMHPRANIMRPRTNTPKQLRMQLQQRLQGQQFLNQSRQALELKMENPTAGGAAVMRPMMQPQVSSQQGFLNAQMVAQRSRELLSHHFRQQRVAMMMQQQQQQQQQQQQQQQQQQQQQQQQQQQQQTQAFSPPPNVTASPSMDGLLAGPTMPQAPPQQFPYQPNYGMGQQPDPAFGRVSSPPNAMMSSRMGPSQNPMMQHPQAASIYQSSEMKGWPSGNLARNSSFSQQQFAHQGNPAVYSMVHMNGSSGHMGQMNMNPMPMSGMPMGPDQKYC
Sequence of Nuclear receptor coactivator 1 (Homo sapiens) (Q15788 whole entry, looked up, the tested form may be a part): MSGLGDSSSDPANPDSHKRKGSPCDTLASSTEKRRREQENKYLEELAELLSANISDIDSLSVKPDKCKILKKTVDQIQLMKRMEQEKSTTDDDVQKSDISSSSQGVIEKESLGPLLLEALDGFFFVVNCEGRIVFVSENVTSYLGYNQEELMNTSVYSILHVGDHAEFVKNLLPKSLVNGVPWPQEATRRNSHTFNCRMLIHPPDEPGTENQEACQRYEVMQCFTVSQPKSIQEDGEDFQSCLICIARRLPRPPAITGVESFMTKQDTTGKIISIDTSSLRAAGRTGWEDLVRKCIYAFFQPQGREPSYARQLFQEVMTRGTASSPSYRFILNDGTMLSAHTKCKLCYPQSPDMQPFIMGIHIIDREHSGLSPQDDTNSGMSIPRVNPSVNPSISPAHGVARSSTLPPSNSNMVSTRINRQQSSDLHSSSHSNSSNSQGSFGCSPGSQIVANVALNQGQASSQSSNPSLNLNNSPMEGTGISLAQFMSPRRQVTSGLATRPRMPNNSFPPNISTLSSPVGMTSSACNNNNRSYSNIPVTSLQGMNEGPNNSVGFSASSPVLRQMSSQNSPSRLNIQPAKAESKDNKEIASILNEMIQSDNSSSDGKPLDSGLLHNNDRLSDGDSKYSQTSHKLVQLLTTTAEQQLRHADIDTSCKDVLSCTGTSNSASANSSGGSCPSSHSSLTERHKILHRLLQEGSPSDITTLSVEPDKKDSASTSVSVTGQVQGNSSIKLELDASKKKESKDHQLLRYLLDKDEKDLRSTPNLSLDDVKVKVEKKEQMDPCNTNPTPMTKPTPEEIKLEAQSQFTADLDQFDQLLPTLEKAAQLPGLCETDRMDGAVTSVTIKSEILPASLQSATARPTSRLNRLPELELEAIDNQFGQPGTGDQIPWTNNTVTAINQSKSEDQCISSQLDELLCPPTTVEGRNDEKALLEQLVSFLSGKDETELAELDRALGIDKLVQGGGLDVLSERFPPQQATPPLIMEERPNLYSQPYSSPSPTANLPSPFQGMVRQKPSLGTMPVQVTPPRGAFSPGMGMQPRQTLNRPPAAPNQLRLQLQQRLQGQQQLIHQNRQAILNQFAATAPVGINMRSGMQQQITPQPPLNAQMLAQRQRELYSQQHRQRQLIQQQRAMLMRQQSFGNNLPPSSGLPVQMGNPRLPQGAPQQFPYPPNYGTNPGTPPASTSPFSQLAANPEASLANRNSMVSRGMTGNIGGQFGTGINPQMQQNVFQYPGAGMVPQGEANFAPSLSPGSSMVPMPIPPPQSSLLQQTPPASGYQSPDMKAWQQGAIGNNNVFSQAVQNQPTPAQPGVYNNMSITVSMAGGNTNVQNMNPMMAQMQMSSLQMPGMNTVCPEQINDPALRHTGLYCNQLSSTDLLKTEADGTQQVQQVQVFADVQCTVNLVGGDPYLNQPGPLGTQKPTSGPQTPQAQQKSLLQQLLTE

For orientation: inhibition means the relative decrease from the control value, in per cent. As for `COc1cccc(N(C(=O)CCl)C(C(=O)NCCc2ccccc2)c2cccs2)c1` (stereo not given), the inhibition in test [1] is 60.3% (active); in test [2], 36% (active); in test [3] it was 24.3%; in test [4], 34% (active); in test [5] it was 27.8%; in test [6], 63.3% (active).
For the compound `c1csc(CNc2ncnc3ccc(-c4ccoc4)cc23)c1`, the inhibition was 62.6% (active) in test [1]; 41.1% (active) in test [2]; 34.6% in test [3]; 37% (active) in test [4]; 5.65% in test [5]; 37.1% in test [6].
As for `NC(=O)c1sc2nc3c(c(-c4cccs4)c2c1N)CCCCC3`, the inhibition in test [1] was 83.3% (active); in test [2] it was 58.4% (active); in test [3] it was 77.6% (active); in test [4] it was 65% (active); in test [5], 7.38%; in test [6], 60.3% (active).
Turning to `Cc1nc2sc(C(N)=O)c(N)c2c2c1CCCC2`, the inhibition was 79.4% (active) in test [1]; 47.5% (active) in test [2]; 69% (active) in test [3]; 51% (active) in test [4]; 6.77% in test [5]; 61.5% (active) in test [6].
Regarding `CCCCN1C=CC(=C2C(=O)c3ccccc3C2=O)C=C1`, the inhibition in test [1] was 41.5%; in test [2], 23.1%; in test [3] it was -41.3%; in test [4], 14.1%; in test [5] it was 51% (active); in test [6], 73.1% (active).
Turning to `CC1(Cc2cccc(F)c2)C(=O)Nc2ccc(-c3cccnc3)cc21` (stereo not given), the inhibition in test [1] was 66.8% (active); in test [2], 49.2% (active); in test [3], 65% (active); in test [4], 49% (active); in test [5], 8.45%; in test [6], 56% (active).
Consider `CC(C)(C)c1ccc(C(=O)NC(=S)Nc2nc3c(s2)CCCC3)cc1`, for which the inhibition in test [1] was 20.4%; in test [2], -9.66%; in test [3], -33.4%; in test [4], -47.4%; in test [5] it was 0.2%; in test [6], 34.8%.
Consider `CC(=O)c1sc(NC(=O)C2(F)C(F)(F)C(F)(F)C(F)(F)C(F)(F)C2(F)F)nc1C`, for which the inhibition in test [1] is 66.5% (active); in test [2], 79% (active); in test [3], 60.4% (active); in test [4], 84.5% (active); in test [5], 4.16%; in test [6], 23.9%.
Take `NNC(=O)c1cc2ccccc2cc1O`: the inhibition in test [1] is 67.7% (active); in test [2], 12.8%; in test [3] it was 37.5%; in test [4], 19.3%; in test [5], 16.4%; in test [6], 77.8% (active).
In the case of `Cc1ccc(/C=C2\SC(=S)N(CCCC(=O)NNC(=O)c3ccccc3O)C2=O)cc1`, the inhibition in test [1] is 73.3% (active); in test [2], 53.6% (active); in test [3], 74.7% (active); in test [4], 58.3% (active); in test [5], 92.8% (active); in test [6], 95.4% (active).
On to `O=C1CCCCC1Sc1nnc(-c2ccc3c(c2)OCO3)o1` (stereo not given), for which the inhibition in test [1] was -5.91%; in test [2] it was -22.1%; in test [3], -129%; in test [4], -49.6%; in test [5] it was 34%; in test [6], 53.1% (active).
Consider `CC1(Cc2ccc(F)cc2)C(=O)Nc2ccc(-c3cccnc3)cc21` (stereo not given), for which the inhibition in test [1] is 50.6% (active); in test [2], 35.4% (active); in test [3], 48.7% (active); in test [4] it was 35.3% (active); in test [5], 10.2%; in test [6] it was 36.8%.
On to `CCOC(=O)NNC(=O)CCn1c2c(c3ccccc31)CCCC2`, for which the inhibition was 54.1% (active) in test [1]; 43.4% (active) in test [2]; 51.3% (active) in test [3]; 37% (active) in test [4]; 1.39% in test [5]; 39.1% in test [6].
Take `CC(C)(C)c1ccc(C(=O)NCCOc2ccccc2F)cc1`: the inhibition was 10.1% in test [1]; -2.97% in test [2]; -61% in test [3]; -47.6% in test [4]; -20.4% in test [5]; 47.8% (active) in test [6].
Turning to `Cc1cc(N2CCOCC2)c2c(N)c(Br)cc(C)c2n1`, the inhibition was 71.8% (active) in test [1]; 59% (active) in test [2]; 76.3% (active) in test [3]; 60.3% (active) in test [4]; -7.31% in test [5]; 54.8% (active) in test [6].
For `CCCCCN1C=CC(=C2C(=O)c3ccccc3C2=O)C=C1`, the inhibition in test [1] was 44.2% (active); in test [2], 31.3% (active); in test [3], -55.8%; in test [4], 15.5%; in test [5], 55.1% (active); in test [6], 77.3% (active).
As for `C=CCN(CC=C)c1ncnc2[nH]ncc12`, the inhibition is 71.4% (active) in test [1]; 50.9% (active) in test [2]; 53.9% (active) in test [3]; 45.2% (active) in test [4]; -8.17% in test [5]; 34.4% in test [6].
Regarding `N#CC(C#N)c1ccnc2ccccc12`, the inhibition in test [1] was 66.9% (active); in test [2], 40.6% (active); in test [3] it was 64.1% (active); in test [4], 38.3% (active); in test [5], 4.65%; in test [6] it was 36.4%.
Turning to `COc1ccc2ncn(-c3ccccc3)c2c1`, the inhibition in test [1] was 49.2% (active); in test [2], 32.7% (active); in test [3], 46.1%; in test [4] it was 23.7%; in test [5] it was -12.1%; in test [6], 38.2%.
Consider `CCn1c(Oc2ccccc2C)nc2c1c(=O)n(C)c(=O)n2C`, for which the inhibition is 51.9% (active) in test [1]; 34.7% (active) in test [2]; 51.5% (active) in test [3]; 30.6% (active) in test [4]; 14.5% in test [5]; 40.9% in test [6].
